Results as given in ChEMBL document CHEMBL3433997, “St. Jude Leishmania screening dataset” (2016).

Tests used:
Type in all cases: functional
[1] = molecular target: Solute carrier family 2, facilitated glucose transporter member 1 (Homo sapiens) (UniProt P11166); test: ST_JUDE_LEISH: Cytotoxicity at 2uM final concentration against transgenic Leishmania Mexicana promastigotes LmGLUT1 that are glucose transport deficient and complemented with the human glucose transporter GLUT1. Activity is measured by DNA content using SYBR green in vitro
[2] = molecular target: Hexose transporter 1 (Plasmodium falciparum) (UniProt O97467); test: ST_JUDE_LEISH: Cytotoxicity at 2uM final concentration against transgenic Leishmania Mexicana promastigotes LmPfHT that are glucose transport deficient and complemented with the Plasmodium falciparum hexose transporter. Activity is measured by DNA content using SYBR green in vitro
[3] = molecular target: Glucose transporter (Leishmania mexicana) (UniProt O61059); test: ST_JUDE_LEISH: Cytotoxicity at 2uM final concentration against transgenic Leishmania Mexicana promastigotes LmGT2 that are glucose transport deficient and complemented with the L. Mexicana glucose transporter 2. Activity is measured by DNA content using SYBR green in vitro

Chain of Solute carrier family 2, facilitated glucose transporter member 1 (Homo sapiens) (P11166 whole entry): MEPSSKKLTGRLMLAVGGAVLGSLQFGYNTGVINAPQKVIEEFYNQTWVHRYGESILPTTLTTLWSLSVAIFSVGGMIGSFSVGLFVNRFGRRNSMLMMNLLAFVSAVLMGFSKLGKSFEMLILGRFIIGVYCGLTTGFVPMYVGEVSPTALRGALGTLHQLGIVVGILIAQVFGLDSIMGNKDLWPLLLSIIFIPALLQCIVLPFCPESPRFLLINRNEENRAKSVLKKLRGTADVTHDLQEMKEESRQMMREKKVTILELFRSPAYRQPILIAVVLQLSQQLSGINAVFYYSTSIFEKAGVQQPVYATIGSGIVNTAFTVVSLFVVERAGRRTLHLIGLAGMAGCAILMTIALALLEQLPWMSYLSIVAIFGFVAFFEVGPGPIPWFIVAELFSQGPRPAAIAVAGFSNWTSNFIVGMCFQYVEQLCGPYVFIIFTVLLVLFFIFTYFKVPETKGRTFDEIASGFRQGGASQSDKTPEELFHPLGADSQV

| Compound | inhibition [1] | inhibition [2] | inhibition [3] |
| --- | --- | --- | --- |
| Cc1cc(=O)c(-c2ccc(OCCSc3ccc(C(F)(F)F)cn3)cc2)c(C)[nH]1 | 2.89% | 5.13% | 2.2% |
| CC(=O)c1ccc2c(c1)C(NC(=O)c1cccc(Cl)c1Cl)C(CO)C(C)(C)O2 (stereo not given) | 1.76% | 3.84% | -1.69% |
| Fc1ccc2[nH]c(-c3cccc(-c4cccc(CNCc5cnn(-c6ccccc6)n5)c4)c3)nc2c1 | 6.56% | 8.75% | 7.46% |
| OC(CNC1CCCCC1)Cn1c2ccc(I)cc2c2cc(I)ccc21 (stereo not given) | 0.77% | 1.51% | 1.17% |
| CCCCOc1c(CCNCCCCNCCc2cc(OC)c3ccccc3c2OCCCC)cc(OC)c2ccccc12 | 4.98% | 5.5% | 2.03% |
| Cc1ccc(F)c(OCC2CCN(c3ccc(C(=O)NC4CC4)cn3)CC2)c1 | 3.7% | 2.89% | -1.65% |
| COc1cc2c(cc1C(F)(F)F)N(C(=O)Nc1cc(OC(F)(F)F)cc(-c3cccnc3)c1)CC2 | -0.39% | 1.79% | -0.44% |
| Cc1nnsc1C(=O)Nc1cccc(-c2ccc(-c3nc4ccccc4[nH]3)s2)c1 | 1.8% | 1.37% | -0.11% |
| CN=C(S)NN=C(C)c1ccccn1 | 2.61% | -4.43% | -1.99% |
| Cn1nc(-c2ccc(NC(=O)Nc3cc(C(F)(F)F)cc(C(F)(F)F)c3)c(F)c2)c2cnc(NCCN3CCOCC3)nc21 | 2.68% | 2.48% | 3.49% |
| CN1CCC(NCc2cccc(-c3ccc(S(=O)(=O)NCCc4ccccn4)c(F)c3)c2)CC1 | 1.22% | 0.03% | 0.94% |
| Cc1onc(-c2ccccc2)c1-c1nc(NCCC(c2ccccc2)c2ccccc2)no1 | 9.17% | 9.89% | 6.9% |
| Cc1cccc2nc(-c3ccc(-c4ccc(CNCc5ccc(CN)cc5)cc4)s3)[nH]c12 | 5.43% | 8.51% | 0.48% |
| O=C(Nc1cccnc1)c1cc(C(=O)Nc2cccnc2)cc([N+](=O)[O-])c1 | 0.86% | 3.44% | 0.83% |
| COc1cccc(-c2ccc3c(-c4ccc(F)cc4)cnc(N)c3c2)c1 | 5.2% | 4.32% | 2.91% |
| CC(C)c1ccc(N2CCN(CCCCNC(=O)c3ccc(NC(=O)c4cc(Cl)cc(Cl)c4)cc3)CC2)cc1 | -0.22% | 1.11% | 1.9% |
| COc1ccc2nc(-c3ccc(C(=O)NCCCN4CCN(c5cc(Cl)ccc5OC)CC4)cc3)[nH]c2c1 | 0.75% | 0.77% | -0.2% |
| CC(C)CCN1CCCN(Cc2ccc(C(=O)Nc3ccc(F)c(F)c3)cc2)CC1 | 4.12% | 4.65% | 4.14% |
| COc1cc(Cn2ccc3c4c(N)nc(N)nc4ccc32)cc(OC)c1OC | 86.3% | 83.5% | 73.1% |
| CCOc1cc(NCCCNc2ncc([N+](=O)[O-])cc2C)nc2ccccc12 | 1.72% | -1.69% | 0.83% |
| COc1ccc2nccc(NC(=O)OC3CCC(NCc4ccc5c(n4)NC(=O)CS5)CC3)c2c1 (stereo not given) | 4.53% | 4.67% | 3.92% |
| CN1CCN(Cc2nc(-c3ccc4c(Nc5ccc(F)c(O)c5)ccnc4c3)cs2)CC1 | 7.7% | 1.76% | 0.94% |
| CCCOc1cc(NC(=O)Nc2ccnc3ccccc23)cc(OCCC)c1 | -2.56% | 3% | 3.42% |
| c1ccc(CN2CCCN(c3ccc4c(c3)CCN(Cc3ccc(-c5ncc[nH]5)cc3)CC4)CC2)cc1 | 2.8% | 3.96% | 0.68% |

| Compound | inhibition [1] | inhibition [2] | inhibition [3] |
| --- | --- | --- | --- |
| COc1ccc2nccc(NC(=O)C3CCC(NCc4ccc5c(c4)NC(=O)CS5)CC3)c2c1 (stereo not given) | 4.42% | 2.96% | 0.5% |
| O=C(Nc1ccc(-c2cccc(-c3nc4cc(F)ccc4[nH]3)c2)cc1)Nc1ccc(Cl)c(Cl)c1 | 3.29% | 1.92% | 3.36% |
| Cc1c(CC(=O)N(C)C2CCN(CCCCCNC(=O)/C=C/c3ccc(Cl)c(Cl)c3)CC2)sc2ccc(Cl)cc12 | 7.99% | 0.91% | 5.9% |
| CCNc1cc(C(=O)N[C@@H](Cc2ccccc2)[C@H](O)CN[C@@H]2CCc3ccccc32)cc(N2CCCC2=O)c1 | 10.5% | 2.63% | 2.15% |
| Cc1cccc2nc(-c3ccc(-c4cccc(CNCCN(C)C)c4)cc3)[nH]c12 | 3.31% | 2.84% | 0.95% |
| O=C(/C=C/c1ccc(Cl)c(Cl)c1)NCCCCCN1CCC(NC(=O)Nc2ccc(Oc3ccccc3)cc2)C1 (stereo not given) | 2.36% | 1.54% | 0.16% |
| CC1(C)Cc2c([nH]c3ccccc23)C(CCCCCCCCC2=NC(C)(C)Cc3c2[nH]c2ccccc32)=N1 | 8.46% | 6.32% | 0.21% |
| c1ccc2[nH]c(Nc3ccc(Nc4nc5ccccc5[nH]4)cc3)nc2c1 | 0.45% | 0.37% | 0.51% |
| CNC(=O)NC1=NC(C)(C)N(OCCCOc2cc(Cl)c(Cl)cc2Cl)C(N)=N1 | 11.5% | 11.8% | 11.6% |
| CCOc1ccc(Br)cc1/C=C/C(=O)Nc1ccc(C2CCN(C)CC2)cc1 | 9.52% | 7.2% | 5.47% |
| COc1ccc2nc(N3CCN(C(=O)OC(C)(C)C)CC3)nc(NCCCc3ccccc3)c2c1 | 28.4% | 23.1% | 8.03% |
| CC(=NNC(S)=NC(C)(C)C)c1ccccn1 | 65.9% | 69.5% | 49.6% |
| CCc1cn(CCOC)c2ccc(C(=O)N[C@@H](Cc3ccccc3)[C@H](O)CNC(C)(C)CCCC(C)C)cc12 | 0.24% | 1.3% | 1.51% |
| CC(=O)N(C)/N=C/[C@H](CCc1ccccc1)NC(=O)[C@H](CC(C)C)NC(=O)c1cccc(OCCN2CCOCC2)c1 | 9.6% | 9.59% | 8.5% |
| O=C(Nc1ccc(OC2CCN(Cc3ccccc3)C2)c(Cl)c1)c1ccc(F)cc1 (stereo not given) | -5.06% | 1.99% | 4.21% |
| CC(C)(C)c1cc(C(=O)N2CCN(c3cnccn3)CC2)n(Cc2ccccc2)n1 | 4.57% | 4.68% | 4.9% |
| COc1ccc2nccc(NC(=O)C3(O)CCC(NCc4ncc5c(c4Cl)OCCO5)CC3)c2n1 (stereo not given) | 7.91% | 8.5% | 2.13% |
| Cc1cc(Nc2ccc(Oc3ccc(Cl)cc3)cc2)nc(N)n1 | 3.89% | 5.01% | 2.92% |
| N#Cc1ccc(CN2CCCN(c3ccc(NC(=O)c4ccc(F)cc4)cc3)CC2)cc1 | 2.88% | 3.32% | 0.81% |
| COc1ccc(OC)c(Cc2cnc3nc(N)[nH]c(=O)c3c2C)c1 | 3.38% | 4.59% | 5.15% |
| O=C(CC(=O)C(F)(F)F)c1ccccc1[N+](=O)[O-] | 0.17% | 3.36% | -1.14% |
| CN1CCN=C1c1ccc(NC(=O)Nc2ccc(C3=NCCN3C)cc2)cc1 | 13% | 7.37% | 5.87% |
| CN(C(=O)c1snnc1-c1ccccc1)C1CCN(CCCCCNC(=O)/C=C/c2ccc(Cl)c(Cl)c2)CC1 | 3.47% | 0.39% | 3.46% |
| Cc1[nH]c(C)c(-c2ccc(Oc3ccc(Cl)cc3)cc2)c(=O)c1C | 11.4% | 30.5% | 1.29% |

| Compound | inhibition [1] | inhibition [2] | inhibition [3] |
| --- | --- | --- | --- |
| CN(C(=O)c1nn(-c2ccccn2)c2nccc(-c3cccs3)c12)C1CCCCC1 | 5.01% | 5.58% | 3.33% |
| O=C(NCCN1CCC(c2ccncc2)CC1)c1ccc(Nc2nccc(Nc3ccc(Oc4ccccc4)cc3)n2)cc1 | -0.62% | -0.94% | -1.34% |
| c1ccc(-c2cc(NCCCn3ccnc3)nc(-c3cccnc3)n2)cc1 | 2.2% | 3.19% | 0.94% |
| CCCC(C)Nc1nc(C)cc(N[C@@H](CC(C)C)C(=O)NCCc2ccccc2)n1 (stereo not given in full) | 7.28% | 6.41% | 8.06% |
| CC(C)(Oc1c(C2CCN(CCCCNC(=O)c3ccc(-c4ccc(C#N)cc4)cc3)CC2)ccc2c1CCCC2)C(N)=O | 0.07% | 0.7% | -1.31% |
| C=CC[C@H](C[C@H](O)[C@H](Cc1ccccc1)NC(=O)c1ccc(-n2cccn2)cc1)C(=O)NC1CCCCC1 | 9.63% | 9.73% | 9.59% |
| CC1CN(c2cnn(Cc3ccc(NC(=O)Nc4ccc(-c5ccccc5)cc4)cc3)c(=O)c2Cl)CC(C)N1 (stereo not given) | 1.43% | 0.34% | -1.78% |
| FC(F)(F)c1cccc(CNCCCCCNCc2ccc(Cl)cc2)c1 | 2.96% | 1.16% | -0.19% |
| N#Cc1ccc(N(CCOc2ccc(Cl)c(F)c2)Cc2ccccc2C(F)(F)F)cc1C(F)(F)F | 3.18% | 0.42% | -1.25% |
| CC(C)N1CCN(C(CN2CCN(CCCOc3ccc(-c4ccccc4)cc3)CC2)c2ccc(F)cc2)CC1 (stereo not given) | 60.6% | 32% | 103% |
| CCCCCOc1ccc(C(O)C(CN2CCCCC2)c2ccccc2)cc1 (stereo not given) | 5.64% | 4.91% | 5.39% |
| O=C(NC1CCN(CCN2CCc3ccccc3CC2)CC1)c1ccc(-c2ccc(C(F)(F)F)cc2)cc1 | 5.74% | 9.69% | 4.56% |
| CN(CCN1CCCC1)c1nc2cc(-n3cnc4cc(-c5ccc(Cl)cc5)sc4c3=O)ccc2[nH]1 | 0.93% | 0.75% | 1.45% |
| O=C(NCCCCCN1CCC(c2c[nH]c3ccccc23)CC1)Nc1cccc(Br)c1 | 8.56% | 7.56% | 5.45% |
| CCNc1cc(C(=O)N[C@@H](Cc2ccccc2)[C@H](O)CNCCc2ccccc2)cc(N2CCCCS2(=O)=O)c1 | -0.52% | -0.67% | -3.28% |
| C=C(C)CSc1nc2c(c(=O)n1Cc1ccco1)C1(CCCCC1)Cc1ccccc1-2 | 3.67% | 3.16% | 4.72% |
| CC(C)CCNC(=O)C1Cc2c([nH]c3ccc(Br)cc23)C2(CCN(Cc3ccccc3)CC2)N1 (stereo not given) | 104% | 103% | 94.2% |
| O=C(Cc1c[nH]cn1)Nc1cccc(-c2ccc(-c3nc4ccccc4[nH]3)cc2)c1 | 1.81% | 3.82% | -0.08% |
| Cc1[nH]cnc1Cc1ccc2c(c1O)c1ccccc1n2C | 2.71% | -0.2% | -0.18% |
| CN1CCN(CC(=O)Nc2cccc(-c3cccc(-c4nc5cc(C(F)(F)F)ccc5[nH]4)c3)c2)CC1 | 3.23% | 2.92% | 3.87% |
| Cc1cc(-c2nc3ccc(C(=O)NCc4ccccc4)cc3n2C2CCN(C(=O)c3ccc(-c4ccccc4)cc3)CC2)ccn1 | 1.02% | -0.07% | 1.94% |
| CCCc1ccc(S(=O)(=O)NC2CCN(C(=O)Nc3ccc(I)cc3)CC2)cc1 | 5.43% | 5.51% | 5.03% |
